Test [1] concerns the target Retinoic acid receptor alpha (Homo sapiens) (UniProt P10276). Kind of test: ATG_DR5_RAR_CIS: Attagene CIS-FACTORIAL HepG2 Assay for human Retinoic Acid Receptor Alpha (RARE), DR5 submotif (AID 2282934; active = hit-call score of the fitted dose curve at least 0.9, where 1 is the maximum; inactive = score below 0.9;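 as to AC50: reporter responds to endogenous RAR alpha beta and gamma in HepG2 not RARA alone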). The settings on record: HepG2 Attagene cis-factorial RARE DR5 reporter, mRNA; actives raise or lower the signal. Summed up: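 Transient MRTU transfection of HepG2; 24 h compound treatment; TriZol RNA, oligo(dT) RT, PCR, FAM labelling, capillary electrophoresis. Bidirectional fit vs DMSO. Endogenous TF activity at DR5 RARE.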

Test [2] has as its target Bile acid receptor (Homo sapiens) (UniProt Q96RI1). Description: ATG_IR1_CIS: Attagene CIS-FACTORIAL HepG2 Assay for human Nuclear Receptor Subfamily 1 Group H Member 4 (NR1H4), IR1 submotif (AID 2282946; active = hit-call score of the fitted dose curve at least 0.9, where 1 is the maximum; inactive = score below 0.9). The following applies: IR1 reporter transcription, actives raise or lower the signal. In outline:
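Cells (human HepG2) carry transiently transfected cis-promoter reporter transcription units. Compounds are incubated 24 h, total RNA is reverse-transcribed and amplified, and labelled fragments are resolved by capillary electrophoresis. Curves use DMSO as baseline.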

In test [3] the target is Nuclear receptor subfamily 1 group I member 3 (Homo sapiens) (UniProt Q14994). Description: ATG_CAR_TRANS: Attagene TRANS-FACTORIAL HepG2 Assay for human Constitutive Androstane Receptor (CAR) (AID 2282969).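 Also: activators raise reporter mRNA above DMSO so AC50 marks induction.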 The following applies: HepG2 Attagene TRANS-FACTORIAL CAR reporter. In outline: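 Readout is reporter mRNA induction, quantified by fluorescent primer extension and capillary electrophoresis after RT-PCR. Cells were HepG2 transiently carrying chimeric NR-Gal4 constructs with GAL4-UAS reporters, treated for 24 h; activity scored upward from DMSO.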

Test [4] can be described thus: ATG_M_19_TRANS: Attagene TRANS-FACTORIAL HepG2 Assay for M19 Transcription Factor (Internal Marker) (AID 2282974). The following applies: HepG2 Attagene TRANS-FACTORIAL M19 internal marker reporter. In outline:
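Gain-of-signal in reporter mRNA, relative to DMSO, was scored from capillary electrophoresis fluorescence. HepG2 cells carried transiently transfected multiple reporter transcription units and were incubated with test chemicals for 24 h.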

The target in test [5] is Nuclear receptor subfamily 1 group I member 2 (Homo sapiens) (UniProt O75469). Kind of test: ATG_PXR_TRANS: Attagene TRANS-FACTORIAL HepG2 Assay for human Pregnane X Receptor (PXR) (AID 2283008). Summed up: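 HepG2 cells transiently transfected with multiple reporter units, here a PXR-GAL4 chimera driving a GAL4-UAS reporter; 24 h compound exposure. Reporter mRNA measured by RT-PCR, FAM labelling and capillary electrophoresis; gain of signal fitted against DMSO baseline.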

For test [6], the target named is human RAR-related Orphan Receptor beta (RORb), RORB (gene 6096) (UniProt Q92753). Kind of test: ATG_RORb_TRANS: Attagene TRANS-FACTORIAL HepG2 Assay for human RAR-related Orphan Receptor beta (RORb) (AID 2283010). In outline:
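HepG2 cells transiently transfected with GAL4-UAS reporter units expressing chimeric NR-Gal4 protein; reporter mRNA measured 24 h after dosing by RT-PCR, 6-FAM labelling and capillary electrophoresis. Gain-of-signal fitted relative to DMSO baseline.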

Test [7] concerns the target human RAR-related Orphan Receptor gamma (RORg), RORC (gene 6097) (UniProt P51449). Description: ATG_RORg_TRANS: Attagene TRANS-FACTORIAL HepG2 Assay for human RAR-related Orphan Receptor gamma (RORg) (AID 2283011). In outline: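 Activity is scored as increase in GAL4-UAS reporter mRNA over DMSO, detected by fluorescent RT-PCR and capillary electrophoresis in HepG2 cells transiently expressing a RORg-Gal4 chimera, 24 h after dosing.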

Test [8] concerns the target human Thyroid Receptor alpha (THRa1), THRA (gene 7067) (UniProt P10827). Description: ATG_THRa1_TRANS: Attagene TRANS-FACTORIAL HepG2 Assay for human Thyroid Receptor alpha (THRa1) (AID 2283014). Summed up:
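First, HepG2 cells receive multiple GAL4-UAS reporter units and the chimeric receptor. They are then dosed for 24 h, after which RNA is reverse-transcribed, amplified, labelled, HpaI-cut and sized by capillary electrophoresis; gain relative to DMSO is scored.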

The target in test [9] is human Vitamin D Receptor (VDR), VDR (gene 7421) (UniProt P11473). Description: ATG_VDR_TRANS: Attagene TRANS-FACTORIAL HepG2 Assay for human Vitamin D Receptor (VDR) (AID 2283022). Summed up: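 Fluorescence of labelled reporter cDNA fragments, resolved by capillary electrophoresis, gives mRNA induction after 24 h treatment of HepG2 cells carrying transfected Gal4-fusion reporter units. Activity is fitted in the positive direction with DMSO as baseline.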

The nature of test [10]: TOX21_p53_BLA_p3_viability: Viability Assessment in the Tox21 HCT-116 p53 Agonism Beta-lactamase Assay, Phase 3 (AID 2283593).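 Also: cells exposed to compound for 16 h before reading.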 Summed up:
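Cellular ATP was quantified by CellTiter-Glo luminescence, read after 30 min at room temperature. Beforehand, HCT116 cells (4000/well) received compound 5 h post-seeding, 217-fold diluted from DMSO, then incubated 16 h at 37C.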

Test [11] is described as follows: TOX21_p53_BLA_p4_viability: Viability Assessment in the Tox21 HCT-116 p53 Agonism Beta-lactamase Assay, Phase 4 (AID 2283597).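 Also: hits lower the luminescence signal meaning cytotoxicity.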 Summed up: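 Compound exposure of HCT116 cells lasts 16 h at 37C, 5% CO2, with DMSO stocks diluted 217-fold. Cellular ATP is then quantified by CellTiter-Glo luminescence after 30 min at room temperature.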
The nature of test [12]: TOX21_p53_BLA_p5_viability: Viability Assessment in the Tox21 HCT-116 p53 Agonism Beta-lactamase Assay, Phase 5 (AID 2283600). In outline: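 Counter-readout for cytotoxicity: ATP-dependent luminescence from CellTiter-Glo, read in the beta-lactamase wells after 30 min at RT, following a 16 h compound exposure at 37C.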
The nature of test [13]: CCTE_Harrill_HTTr_Viability_MCF7: CCTE's 6-hour Cell Viability Assessment for the High-Throughput Transcriptomics (HTTr) Platform, in MCF-7 cells cultured in DMEM + 10% fetal bovine serum, Harrill Lab (AID 2284010; active = hit-call score of the fitted dose curve at least 0.9, where 1 is the maximum; inactive = score below 0.9). In outline:
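MCF-7 cells in DMEM + 10% FBS, 384-well, exposed 6 h to an eight-point dilution series. Membrane integrity scored by high-content imaging of propidium iodide exclusion; bidirectional fit versus DMSO.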

Test [14] is described as follows: ACEA_ER_AUC_viability: ACEA Biosciences xCELLigence Real-Time Cell Analysis on Estrogen Receptor Agonism for Viability (AID 2283782).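 Also: continuous compound exposure with impedance area under curve over 80 h; hit means loss of impedance signal meaning reduced cell growth or viability.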 In outline:
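T-47D; phenol red-free RPMI1640 + 10% CS-FBS; 8 conc., 1:4 serial, max 100 uM final, ≤0.5% DMSO; n = 2; continuous exposure; impedance monitored to 80 h post-dose; AUC vs DMSO.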

Test [15] in a line: ATG_GAL4_TRANS: Attagene TRANS-FACTORIAL HepG2 Assay for GAL4 (Internal Marker) (AID 2282976). The following applies: HepG2 Attagene TRANS GAL4 internal marker reporter. Summed up: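 Fluorescence from capillary electrophoresis of labelled RT-PCR products quantifies reporter mRNA induction after 24 h dosing of HepG2 cells carrying transfected GAL4-UAS reporter transcription units. Vehicle DMSO serves as baseline.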

The target in test [16] is Hepatocyte nuclear factor 4-alpha (Homo sapiens) (UniProt P41235). Kind of test: ATG_HNF4a_TRANS: Attagene TRANS-FACTORIAL HepG2 Assay for human Hepatocyte Nuclear Factor 4 alpha (HNF4a) (AID 2282982). The following applies: HepG2 HNF4a transactivation reporter, mRNA readout. In outline:
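Readout is fluorescent reporter-transcript fragments resolved by capillary electrophoresis after RT-PCR from HepG2 cells dosed for 24 h. Cells carried transfected GAL4-UAS reporter constructs measuring exogenous NR-GAL4 chimera activity; DMSO served as baseline.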

Test [17] has as its target Nuclear receptor subfamily 4 group A member 2 (Homo sapiens) (UniProt P43354). Description: ATG_NURR1_TRANS: Attagene TRANS-FACTORIAL HepG2 Assay for human Nuclear Receptor Related Protein 1 (NURR1) (AID 2282985). The following applies: HepG2 Attagene TRANS reporter, mRNA readout. Summed up:
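Transient transfection of HepG2, human liver cells, with multiple GAL4-UAS reporter transcription units. Cells dosed 24 h, RNA isolated, reverse-transcribed, PCR-amplified, FAM-labelled, HpaI-digested, sized by capillary electrophoresis. DMSO served as negative control.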

Test [18] addresses Cellular tumor antigen p53 (Homo sapiens) (UniProt P04637). Kind of test: TOX21_p53_BLA_p2_ratio: Tox21 HCT-116 p53 Agonism Beta-lactamase Assay, Ratio, Phase 2 (AID 2283592). Summed up: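 An inducible beta-lactamase reporter in HCT116 cells signals p53 pathway activation. After 16 h chemical exposure at 37C, cells load CCF4-AM substrate for 2 h at room temperature; activity is the cleaved/uncleaved emission ratio relative to DMSO.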

Test [19] has as its target Oxysterols receptor LXR-alpha (Homo sapiens) (UniProt Q13133). Kind of test: ATG_LXRa_TRANS: Attagene TRANS-FACTORIAL HepG2 Assay for human Liver X Receptor alpha (LXRa) (AID 2282980). The settings on record: HepG2 Attagene TRANS reporter, LXRa transactivation. In outline:
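Transient HepG2 transfectants, 24 h dosing, RT-PCR/CE mRNA reporter quantitation; gain-of-signal vs DMSO.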

Test [20] is described as follows: ATG_XTT_Cytotoxicity: Cytotoxicity Assessment in the Attagene TRANS-FACTORIAL HepG2 Assay (AID 2283584). In outline: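 Transfect HepG2 with GAL4-UAS reporter units, dose compound, incubate 24 h, then measure viable cell number by XTT. Fit concentration response against DMSO baseline.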

“And” between values parts separate entries of the source, which are not always exact repeats. Equal values may be shown once. Records with an inconclusive call do not appear. The source made the active and inactive calls. The calls were made as follows, unless noted: active = hit-call score of the fitted dose curve at least 0.9, where 1 is the maximum; inconclusive = response in the unintended direction; inactive = score below 0.9.

human RAR-related Orphan Receptor beta (RORb), RORB (gene 6096), sequence (Q92753 whole entry, looked up, the tested form may be a part): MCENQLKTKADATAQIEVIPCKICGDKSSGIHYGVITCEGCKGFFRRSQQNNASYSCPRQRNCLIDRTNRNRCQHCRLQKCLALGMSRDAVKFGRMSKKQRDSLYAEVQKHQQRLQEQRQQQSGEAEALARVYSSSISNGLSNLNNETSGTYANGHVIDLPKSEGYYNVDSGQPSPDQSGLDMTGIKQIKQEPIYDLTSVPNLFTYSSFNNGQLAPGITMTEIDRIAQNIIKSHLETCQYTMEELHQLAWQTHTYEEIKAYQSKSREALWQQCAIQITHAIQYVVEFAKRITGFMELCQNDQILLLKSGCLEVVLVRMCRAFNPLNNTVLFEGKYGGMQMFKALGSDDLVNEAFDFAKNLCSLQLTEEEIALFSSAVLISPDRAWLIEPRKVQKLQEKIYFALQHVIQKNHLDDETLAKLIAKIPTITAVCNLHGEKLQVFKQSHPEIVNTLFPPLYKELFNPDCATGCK
Bile acid receptor (Homo sapiens), sequence (Q96RI1 whole entry, looked up, the tested form may be a part): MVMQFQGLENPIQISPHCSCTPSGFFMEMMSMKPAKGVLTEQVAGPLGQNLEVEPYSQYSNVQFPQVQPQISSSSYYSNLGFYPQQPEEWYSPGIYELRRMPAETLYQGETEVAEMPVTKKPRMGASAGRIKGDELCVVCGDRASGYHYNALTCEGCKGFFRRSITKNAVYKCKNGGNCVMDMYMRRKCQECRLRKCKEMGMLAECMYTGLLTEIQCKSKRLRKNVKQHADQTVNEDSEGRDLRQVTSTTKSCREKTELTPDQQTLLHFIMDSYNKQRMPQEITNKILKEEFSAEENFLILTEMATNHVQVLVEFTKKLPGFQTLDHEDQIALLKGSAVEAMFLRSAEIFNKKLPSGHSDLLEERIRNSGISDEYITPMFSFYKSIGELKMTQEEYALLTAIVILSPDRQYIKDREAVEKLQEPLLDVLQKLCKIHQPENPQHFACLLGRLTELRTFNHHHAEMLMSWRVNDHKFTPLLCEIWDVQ
Hepatocyte nuclear factor 4-alpha (Homo sapiens), sequence (P41235 whole entry, looked up, the tested form may be a part): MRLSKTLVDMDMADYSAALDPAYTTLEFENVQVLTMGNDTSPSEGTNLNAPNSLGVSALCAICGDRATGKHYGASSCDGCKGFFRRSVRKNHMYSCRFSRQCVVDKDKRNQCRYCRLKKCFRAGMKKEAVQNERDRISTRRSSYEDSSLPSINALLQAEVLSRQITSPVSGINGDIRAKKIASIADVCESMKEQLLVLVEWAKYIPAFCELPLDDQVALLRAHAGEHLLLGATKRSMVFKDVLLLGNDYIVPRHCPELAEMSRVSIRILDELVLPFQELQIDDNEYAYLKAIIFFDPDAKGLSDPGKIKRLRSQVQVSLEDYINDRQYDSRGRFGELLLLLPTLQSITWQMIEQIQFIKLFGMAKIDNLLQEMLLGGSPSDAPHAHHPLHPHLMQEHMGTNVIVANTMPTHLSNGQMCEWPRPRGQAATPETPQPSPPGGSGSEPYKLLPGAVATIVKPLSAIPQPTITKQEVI
Retinoic acid receptor alpha (Homo sapiens), sequence (P10276 whole entry, looked up): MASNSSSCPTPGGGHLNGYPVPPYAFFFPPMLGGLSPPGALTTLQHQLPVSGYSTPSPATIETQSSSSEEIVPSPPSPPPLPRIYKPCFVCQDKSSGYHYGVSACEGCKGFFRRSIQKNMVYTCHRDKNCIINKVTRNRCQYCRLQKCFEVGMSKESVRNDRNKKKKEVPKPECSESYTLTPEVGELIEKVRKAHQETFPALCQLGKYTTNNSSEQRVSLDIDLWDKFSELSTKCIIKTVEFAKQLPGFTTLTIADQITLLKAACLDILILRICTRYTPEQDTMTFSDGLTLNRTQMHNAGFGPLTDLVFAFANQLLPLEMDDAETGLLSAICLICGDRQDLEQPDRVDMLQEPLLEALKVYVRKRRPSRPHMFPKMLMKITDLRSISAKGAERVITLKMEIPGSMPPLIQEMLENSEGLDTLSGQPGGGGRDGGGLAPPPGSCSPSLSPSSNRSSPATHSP
human Vitamin D Receptor (VDR), VDR (gene 7421), sequence (P11473 whole entry, looked up, the tested form may be a part): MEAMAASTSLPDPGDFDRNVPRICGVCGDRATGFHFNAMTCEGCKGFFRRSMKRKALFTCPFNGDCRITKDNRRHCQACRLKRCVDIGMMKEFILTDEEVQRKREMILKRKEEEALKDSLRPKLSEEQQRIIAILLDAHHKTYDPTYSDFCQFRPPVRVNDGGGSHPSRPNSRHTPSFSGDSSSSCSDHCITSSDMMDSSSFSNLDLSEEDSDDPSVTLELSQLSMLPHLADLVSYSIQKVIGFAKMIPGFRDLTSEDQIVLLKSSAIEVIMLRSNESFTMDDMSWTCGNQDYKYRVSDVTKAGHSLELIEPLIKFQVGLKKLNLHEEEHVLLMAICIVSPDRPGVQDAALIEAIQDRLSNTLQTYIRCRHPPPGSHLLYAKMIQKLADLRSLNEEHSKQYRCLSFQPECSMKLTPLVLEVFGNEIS
Nuclear receptor subfamily 1 group I member 3 (Homo sapiens), sequence (Q14994 whole entry, looked up, the tested form may be a part): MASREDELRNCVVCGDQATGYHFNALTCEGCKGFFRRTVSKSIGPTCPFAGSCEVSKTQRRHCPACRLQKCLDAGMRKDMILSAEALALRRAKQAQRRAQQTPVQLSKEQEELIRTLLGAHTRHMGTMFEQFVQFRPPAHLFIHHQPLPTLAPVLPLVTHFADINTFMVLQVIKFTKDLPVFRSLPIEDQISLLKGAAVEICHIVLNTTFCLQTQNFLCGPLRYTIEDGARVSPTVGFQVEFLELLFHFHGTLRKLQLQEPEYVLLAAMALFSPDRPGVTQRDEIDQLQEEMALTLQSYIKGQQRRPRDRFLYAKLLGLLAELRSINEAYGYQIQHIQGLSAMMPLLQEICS
Nuclear receptor subfamily 1 group I member 2 (Homo sapiens), sequence (O75469 whole entry, looked up, the tested form may be a part): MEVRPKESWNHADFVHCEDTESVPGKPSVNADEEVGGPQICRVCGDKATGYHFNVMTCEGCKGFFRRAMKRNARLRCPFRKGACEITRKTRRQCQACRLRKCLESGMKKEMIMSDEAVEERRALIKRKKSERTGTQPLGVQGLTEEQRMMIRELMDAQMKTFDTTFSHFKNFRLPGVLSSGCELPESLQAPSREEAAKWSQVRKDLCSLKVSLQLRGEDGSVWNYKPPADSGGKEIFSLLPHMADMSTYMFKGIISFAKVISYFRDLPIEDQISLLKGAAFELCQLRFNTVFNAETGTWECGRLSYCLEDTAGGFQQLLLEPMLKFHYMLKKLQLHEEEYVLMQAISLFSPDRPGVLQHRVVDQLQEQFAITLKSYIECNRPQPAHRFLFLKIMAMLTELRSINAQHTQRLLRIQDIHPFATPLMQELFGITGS
human Thyroid Receptor alpha (THRa1), THRA (gene 7067), sequence (P10827 whole entry, looked up, the tested form may be a part): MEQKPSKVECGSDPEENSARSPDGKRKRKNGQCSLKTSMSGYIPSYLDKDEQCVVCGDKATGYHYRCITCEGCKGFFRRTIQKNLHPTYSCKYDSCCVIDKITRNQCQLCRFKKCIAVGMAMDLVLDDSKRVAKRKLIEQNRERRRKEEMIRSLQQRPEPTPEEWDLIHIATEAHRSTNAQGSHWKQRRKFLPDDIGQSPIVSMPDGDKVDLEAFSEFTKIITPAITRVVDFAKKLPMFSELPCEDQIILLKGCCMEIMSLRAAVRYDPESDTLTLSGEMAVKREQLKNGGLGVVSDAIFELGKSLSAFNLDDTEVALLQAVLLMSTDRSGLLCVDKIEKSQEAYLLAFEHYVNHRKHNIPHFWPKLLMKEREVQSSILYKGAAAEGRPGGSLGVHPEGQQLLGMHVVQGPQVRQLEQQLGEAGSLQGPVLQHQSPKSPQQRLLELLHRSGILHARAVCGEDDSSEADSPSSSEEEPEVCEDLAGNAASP
Nuclear receptor subfamily 4 group A member 2 (Homo sapiens), sequence (P43354 whole entry, looked up, the tested form may be a part): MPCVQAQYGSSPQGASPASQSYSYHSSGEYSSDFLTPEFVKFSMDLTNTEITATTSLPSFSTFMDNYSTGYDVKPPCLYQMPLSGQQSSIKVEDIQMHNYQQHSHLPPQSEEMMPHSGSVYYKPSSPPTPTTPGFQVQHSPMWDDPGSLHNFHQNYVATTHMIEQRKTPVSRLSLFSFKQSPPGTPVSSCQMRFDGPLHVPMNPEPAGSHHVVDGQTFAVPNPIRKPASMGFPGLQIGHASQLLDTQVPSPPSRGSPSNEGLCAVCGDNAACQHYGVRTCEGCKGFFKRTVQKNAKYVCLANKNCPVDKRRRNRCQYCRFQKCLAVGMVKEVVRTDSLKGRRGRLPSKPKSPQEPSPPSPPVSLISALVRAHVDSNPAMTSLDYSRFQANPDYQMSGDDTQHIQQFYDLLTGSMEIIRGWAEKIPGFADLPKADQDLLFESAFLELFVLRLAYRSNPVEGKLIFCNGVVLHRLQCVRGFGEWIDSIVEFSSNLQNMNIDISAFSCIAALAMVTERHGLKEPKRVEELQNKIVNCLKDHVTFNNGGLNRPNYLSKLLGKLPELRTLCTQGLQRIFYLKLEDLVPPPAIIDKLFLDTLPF
Oxysterols receptor LXR-alpha (Homo sapiens), sequence (Q13133 whole entry, looked up): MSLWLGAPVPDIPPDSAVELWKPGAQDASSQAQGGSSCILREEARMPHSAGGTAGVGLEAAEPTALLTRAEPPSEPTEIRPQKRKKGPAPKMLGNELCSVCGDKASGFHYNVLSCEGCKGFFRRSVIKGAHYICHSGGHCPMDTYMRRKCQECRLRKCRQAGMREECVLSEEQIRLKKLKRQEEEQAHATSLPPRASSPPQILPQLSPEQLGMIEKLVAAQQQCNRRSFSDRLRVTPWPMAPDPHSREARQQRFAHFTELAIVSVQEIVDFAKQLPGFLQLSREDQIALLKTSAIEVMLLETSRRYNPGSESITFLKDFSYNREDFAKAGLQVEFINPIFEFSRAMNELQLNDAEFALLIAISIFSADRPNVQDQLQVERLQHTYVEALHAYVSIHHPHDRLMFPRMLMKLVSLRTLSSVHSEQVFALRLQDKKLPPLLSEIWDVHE

As to `O=c1[nH]c(Cl)c(Cl)cc1Cl`, the compound was classed as inactive in [1], in test [2], in [3], in test [4], in [5] and in test [6]. Moreover, the compound was classed as inactive in test [7], in test [8], in [9], in test [10], in test [11] and in test [12]. Moreover, the result in test [13] was inactive.
For the compound `CCC1CCC(=O)O1` (stereo unspecified), the compound was classed as inactive in test [1], in test [7], in test [8], in test [9] and in test [14].
As to `N#CC(c1ccccc1)c1ccccc1`, the compound was classed as inactive in test [1], in [2], in [3], in [15], in [16] and in test [17]. In addition, the compound was called inactive in [6], in test [8], in test [9], in test [18], in test [10] and in test [11]. In addition, in test [5], the AC50 is 4.59 µM (active).
In the case of `CC1(C)CC(=O)CC(C)(C)N1[O]`, the result in test [1], in test [2], in test [3], in test [4], in test [15] and in test [17] was inactive. Moreover, the result in test [5], in test [9], in [18], in test [11], in test [12] and in [14] was inactive.
Turning to `C[N+](=O)[O-]`, the compound was called inactive in [15], in test [19], in test [8], in test [11] and in [12].
With `Nc1ccccc1C(=O)Oc1ccc2ccccc2c1`, the AC50 is 173 µM (active) in [1], 26.1 µM (active) in [2], 48.6 µM (active) in test [5] and 24.4 µM (active) in test [14]. In addition, the compound was classed as inactive in test [4], in [19], in test [17], in test [8], in test [9] and in test [20]. Also, the result in test [18], in [10], in test [11] and in test [12] was inactive.
On to `C[C@]12CC[C@H]3[C@@H](CC[C@@]45O[C@@H]4C(O)=C(C#N)C[C@]35C)[C@@H]1CC[C@@H]2O`, for which the call in test [3], in test [19], in [16], in test [17], in test [8] and in test [9] was inactive. The result in test [20], in test [10], in test [12] and in test [13] was inactive. The AC50 in [5] is 27.4 µM (active); in [18], 64.6 µM (active) and 35.9 µM (active).
For the compound `CC(=O)/C=C/c1ccccc1`, the compound was classed as inactive in [3], in test [17], in test [5], in [6] and in test [9]. Besides, the AC50 in [14] was 85.1 µM (active).
Consider `O=C1C=CC(=O)C=C1`, for which the result in [3], in test [16], in test [17], in test [6], in test [20] and in test [18] was inactive. For the same compound, the compound was classed as inactive in test [11], in test [12] and in test [13]. Also, the AC50 in [10] was 72.3 µM (active) and 76.5 µM (active); in [14], 73.5 µM (active).

By AC50 is commonly meant the concentration at which the activity in the assay is half-maximal.
